This is a sample that favours compounds with a hit; in the whole collection about 4.9% have one here.
Mdm2-MdmX inh – disrupts the human Mdm2-MdmX interaction | O15151+Q00987 | SaOS-2 split-luciferase Mdm2/MdmX complementation, luminescence | inhibition, % at 8 µM | actives 3% (n = 330,000);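 active = inhibition of at least 50% at 8 µM in the primary screen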
Target sequence (O15151 whole entry, looked up): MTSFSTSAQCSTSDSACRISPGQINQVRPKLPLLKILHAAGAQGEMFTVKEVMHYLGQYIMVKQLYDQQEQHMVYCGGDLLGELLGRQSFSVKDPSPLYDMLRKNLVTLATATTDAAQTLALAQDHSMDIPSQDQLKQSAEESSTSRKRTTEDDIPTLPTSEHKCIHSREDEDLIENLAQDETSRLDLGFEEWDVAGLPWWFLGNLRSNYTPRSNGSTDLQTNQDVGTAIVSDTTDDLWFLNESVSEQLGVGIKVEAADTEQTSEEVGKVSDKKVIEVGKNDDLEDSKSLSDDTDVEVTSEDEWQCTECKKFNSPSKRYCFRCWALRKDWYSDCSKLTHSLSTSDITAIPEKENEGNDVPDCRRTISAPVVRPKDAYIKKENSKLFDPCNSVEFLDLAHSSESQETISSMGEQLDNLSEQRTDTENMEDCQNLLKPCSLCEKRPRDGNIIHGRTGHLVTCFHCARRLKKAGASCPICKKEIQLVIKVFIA
Target sequence (Q00987 whole entry, looked up): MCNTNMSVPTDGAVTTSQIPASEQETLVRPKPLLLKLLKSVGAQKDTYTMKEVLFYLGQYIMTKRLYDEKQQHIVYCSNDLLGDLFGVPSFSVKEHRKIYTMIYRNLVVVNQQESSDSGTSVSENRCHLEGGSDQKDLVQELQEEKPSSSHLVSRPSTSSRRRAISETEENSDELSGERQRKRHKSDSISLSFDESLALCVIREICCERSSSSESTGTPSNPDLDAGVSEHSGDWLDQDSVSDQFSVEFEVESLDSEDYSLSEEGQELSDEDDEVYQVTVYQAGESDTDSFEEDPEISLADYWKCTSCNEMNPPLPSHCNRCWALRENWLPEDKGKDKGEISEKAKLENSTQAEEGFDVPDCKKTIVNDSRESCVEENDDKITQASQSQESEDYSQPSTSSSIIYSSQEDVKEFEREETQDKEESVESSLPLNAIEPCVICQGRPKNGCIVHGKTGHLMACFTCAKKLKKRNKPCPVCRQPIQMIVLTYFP
PP5 inh – blocks human protein phosphatase 5 activity. P53041. purified PP5c, OMFP substrate fluorescence. inhibition, % at 6.7 µM. actives 0.18% (n = 320,000). AID 1987;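 active = inhibition above the campaign's mean inhibition across all tested compounds plus 3 SD, cut at about 9.5% in these data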;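 note: 0% = DMSO only and 100% = 100 µM cantharidin control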
Calb FLC – affects C. albicans growth with fluconazole | C. albicans CaCi-2 (fluconazole-resistant clinical isolate) + fluconazole, Alamar Blue growth, 48 h | growth inhibition, % (no concentration beside the values) | actives 0.57% (n = 300,000) | AID 1979;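 active = growth inhibition above about 58% in most replicates, limit read from the data, passing the limit was not always enough; inconclusive = exactly half the replicates above a set limit; inactive = most replicates below a set limit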;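 note: all wells also contain fluconazole at 8 µg/ml as a sub-toxic cotreatment; 0% = median of DMSO wells and 100% = median of geldanamycin control wells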
Beta apoptosis – blocks beta cell apoptosis; INS-1E cytokine-induced death, ATP luminescence, 48 h; percent of positive-control rescue, neutral wells zero; protection from apoptosis, % (test concentration not listed); actives 0.8% (n = 300,000); AID 435005;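 active = Every replicate reaches about 75%, or at least half do and their mean reaches it too, limit read from the data; inconclusive = At least half of replicates reach the limit but their mean does not; inactive = Under half of replicates reach the limit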;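 note: 0% = cytokine-treated negative control wells and 100% = positive control rescue; higher means more ATP so stronger rescue from cytokine killing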
PP1 counter – counter-screen for PP5 inhibitors: inhibitors of human PP1-alpha; P62136; purified PP1alpha, OMFP fluorescence; inhibition, % at 6.7 µM; actives 0.9% (n = 320,000); AID 2235;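 active = inhibition above the mean inhibition of all tested compounds plus 3 SD, computed separately for each screening campaign, cut at about 15% in these data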
CSC inhib – blocks cancer stem cells. cancer stem cell-like cells viability, luminescence. inhibition, % at 7.5 µM. actives 1.1% (n = 300,000). AID 2717; in the data active = inhibition above about 75%; inconclusive = no clear call, values can overlap the other calls; tested in HMLE shEcad cells
Mdm2 MdmX conf – human Mdm2/MdmX binding inhibition, confirmed; inhibition, % at 8 µM; shares compounds with Mdm2-MdmX inh; actives 55% (n = 10,000); luminescent assay; in the data active = inhibition above about 40%
Full FLuc ctr – full-length luciferase inhibition in Mdm2/MdmX counter-screen | SaOS-2 full-length luciferase counterscreen, luminescence | shares compounds with Mdm2-MdmX inh | actives 77% (n = 6,200) | inhibition, % at 8 µM | AID 504607;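 active = mean inhibition at 8 µM reaching about 37%, which flags the compound as non-specific, limit read from the data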;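 note: p53-null SaOS-2 cells with luciferase driven by a doxycycline-inducible promoter; compound on cells about two nights before reading with doxycycline added after day one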
* hit, by the source's call; u = inconclusive; x = no result given.

SMILES	Mdm2-MdmX inh	PP5 inh	Calb FLC	Beta apoptosis	PP1 counter	CSC inhib	Mdm2 MdmX conf	Full FLuc ctr
CNC(=O)c1ccccc1Sc1cccc2cccc(C(=O)O)c12	16	-2	-7	-4	-2	-11	x	x
COc1cccc(CNS(=O)(=O)c2c(C)nc3sccn3c2=O)c1	6	0	-15	1	0	1	x	x
COc1ccccc1C(C[N+](=O)[O-])c1c(N)n(C)c(=O)n(C)c1=O (stereo not drawn)	55*	1	39*	39	1	55	57*	49*
O=C(NC(NC(=S)Nc1c(Cl)cccc1Cl)C(Cl)(Cl)Cl)c1cccc([N+](=O)[O-])c1 (stereo not drawn)	58*	0	-1	27	6	51	50*	76*
COc1ccc(NS(=O)(=O)c2ccc(-c3cnc(C4CC4)o3)cc2)cc1OC	57*	1	-1	93*	-2	62	56*	47*
Cc1ccc(NC(=O)c2ccc(NS(=O)(=O)c3cccc4cccnc34)cc2)cc1	33	3	-1	x	-2	3	x	x
O=C(CCCSc1nc(-c2ccco2)cc(C(F)(F)F)n1)Nc1ccc2c(c1)OCO2	24	7	-16	3	-1	36	x	x
CCOc1cc(S(=O)(=O)n2ccnc2)ccc1Br	4	1	0	-14	-1	2	x	x
Cc1noc(C)c1C(=O)N(CC(C)C)c1nc2ccccc2s1	-1	2	5	-7	-3	9	x	x
COc1cc(OC)c(/C=C2\SC(=O)N(CC(=O)Nc3ccccc3F)C2=O)c(OC)c1	57*	-1	-5	1	6	-2	34	73*
COc1ccc(CN(C)C2c3ccccc3-c3ccccc32)cc1	15	0	2	x	1	x	x	x
O=C(CCl)NCc1c(Cl)cccc1-n1cccc1	56*	0	-8	10	1	-8	41*	36
COc1ccc(/C=C(/NC(=O)c2cccc([N+](=O)[O-])c2)C(=O)O)cc1OC	5	1	-18	0	2	-6	x	x
COc1ccc2sc(N(CCCN(C)C)C(=O)c3ccc(S(=O)(=O)N4CCCc5ccccc54)cc3)nc2c1	80*	3	46	x	10	3	44*	64*
CC(=O)C1=C(O)C(=O)N(CCc2c[nH]c3ccccc23)C1c1ccc(O)cc1 (stereo not drawn)	14	2	-11	-7	5	x	x	x
CCOC(=O)c1ccc(NC(=O)CSc2nc(N3CCOCC3)nc(N3CCOCC3)n2)cc1	74*	5	14	-3	-3	1	25	x
COc1ccc(C(=O)O/N=C(\N)Cc2ccc([N+](=O)[O-])cc2)c(OC)c1	86*	1	-7	5	-3	-3	68*	90*
CCCCOP(=O)(OCCCC)C1(NS(=O)(=O)c2ccccc2)C=CC(=O)c2ccccc21 (stereo not drawn)	17	3	30	-4	2	19	x	x
CC(C)Cc1nnc(NC(=O)CC(=O)Nc2ccccc2C(=O)O)s1	46	0	-5	-3	1	-5	x	x
CC(=O)c1cnc2nc(SCc3ccc(Cl)cc3)nn2c1C	1	4	1	0	-1	-12	x	x
CSc1ccc2c(c1)C(N1CCN(C)CC1)Cc1ccccc1S2 (stereo not drawn)	69*	4	55	-4	13	u	29	x
CCN(CC)CCn1c(=N)n(CCOc2ccccc2)c2ccccc21	50*	4	-4	-1	1	41	61*	62*
Cc1cc(C)c2nc(NNC(=O)c3ccc(S(=O)(=O)N4CCCCC4)cc3)sc2c1	72*	0	4	71	16*	102*	45*	47*
COc1ccc(C2CC(c3cccc(C(F)(F)F)c3)=NN2c2ccc(S(N)(=O)=O)cc2)cc1 (stereo not drawn)	87*	x	x	x	x	x	30	x

High-throughput results as filed in PubChem.
